The whole screen tested about 5,500 compounds, of which about 2,000 (36%) were called active. Another 18% or so got no clear call; they are omitted. Rule as the data show it: active = normalized growth mostly below about 0.91 (no sharp cut-off); inconclusive = no clear call, values can overlap the other calls; inactive = mostly above about 0.92. The list shows a part of the results.
Assay: chemical genetic growth profiling, strain panel (AID 1159580);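 also: tested at 20 µM; growth read once vehicle control cultures reached saturation at 30 °C; 1 = growth at the plate median or of vehicle wells; lower values mean less growth of the strain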
Settings: S. cerevisiae deletion strains, growth OD

Measured: normalized growth

CNS(=O)(=O)c1ccc(NC(=O)c2ccccc2C(=O)O)cc1
inactive: locus YAL021C, strain ccr4, active compounds read low 1 | locus YAL026C, strain drs2, active compounds read low 1 | locus YAL030W, strain snc1, active compounds read low 1 | locus YBL061C, strain skt5, active compounds read low 0.993 | locus YBR009C, strain hhf1, active compounds read low 0.998 | locus YBR023C, strain chs3, active compounds read low 1 | locus YBR171W, strain sec66, active compounds read low 0.996 | locus YBR231C, strain swc5, active compounds read low 0.991 | locus YBR279W, strain paf1, active compounds read low 1 | locus YCL011C, strain gbp2, active compounds read low 0.993 | locus YCL016C, strain dcc1, active compounds read low 1 | locus YCL061C, strain MRC1, active compounds read low 1 | locus YCL069W, strain vba3, active compounds read low 1 | locus YCR088W, strain abp1, active compounds read low 0.999 | locus YDL005C, strain med2, active compounds read low 1 | locus YDL040C, strain nat1, active compounds read low 1 | locus YDR001C, strain nth1, active compounds read low 0.996 | locus YDR069C, strain doa4, active compounds read low 0.995 | locus YDR137W, strain rgp1, active compounds read low 1.01 | locus YDR159W, strain sac3, active compounds read low 0.982 | locus YDR195W, strain ref2 0.977 | locus YDR297W, strain sur2, active compounds read low 0.995 | locus YDR334W, strain swr1, active compounds read low 1 | locus YDR335W, strain msn5, active compounds read low 1 | locus YDR392W, strain spt3, active compounds read low 0.968 | locus YEL003W, strain gim4, active compounds read low 0.994 | locus YEL037C, strain rad23, active compounds read low 1.01 | locus YEL061C, strain CIN8 (second series), active compounds read low 0.999 | locus YER015W, strain faa2, active compounds read low 0.989 | locus YER016W, strain bim1, active compounds read low 1.01 | locus YER111C, strain swi4, active compounds read low 1 | locus YER155C, strain BEM2 (second series), active compounds read low 1 | locus YFR010W, strain ubp6, active compounds read low 1.01 | locus YGL167C, strain pmr1, active compounds read low 0.993 | locus YGL173C, strain kem1, active compounds read low 0.997 | locus YGL227W, strain vid30, active compounds read low 0.998 | locus YGL240W, strain doc1, active compounds read low 0.988 | locus YGL253W, strain hxk2, active compounds read low 0.998 | locus YHR013C, strain ard1, active compounds read low 0.997 | locus YHR027C, strain rpn1, active compounds read low 0.992 | locus YHR030C, strain SLT2, active compounds read low 0.995 | locus YHR079C, strain IRE1, active compounds read low 0.992 | locus YHR142W, strain chs7, active compounds read low 1.02 | locus YJL092W, strain hpr5, active compounds read low 0.995 | locus YJL095W, strain BCK1 (second series), active compounds read low 0.99 | locus YJL095W, strain BCK1, active compounds read low 0.981 | locus YJL115W, strain asf1, active compounds read low 0.995 | locus YJL129C, strain trk1, active compounds read low 1.02 | locus YJL154C, strain vps35, active compounds read low 0.997 | locus YJL164C, strain tpk1, active compounds read low 1.01 | locus YJL166W, strain qcr8, active compounds read low 0.998 | locus YJL187C, strain SWE1, active compounds read low 0.99 | locus YJR066W, strain TOR1, active compounds read low 0.931 | locus YKL160W, strain elf1, active compounds read low 1.01 | locus YKR026C, strain gcn3, active compounds read low 0.979 | locus YKR091W, strain srl3, active compounds read low 0.994 | locus YLL001W, strain dnm1, active compounds read low 1.01 | locus YLL026W, active compounds read low 0.995 | locus YLL041C, strain sdh2, active compounds read low 1 | locus YLR027C, strain aat2, active compounds read low 1 | locus YLR113W, strain HOG1, active compounds read low 0.969 | locus YLR221C, strain rsa3, active compounds read low 1 | locus YLR258W, strain gsy2, active compounds read low 0.998 | locus YLR262C, strain YPT6 (second series), active compounds read low 0.992 | locus YLR320W, strain mms22, active compounds read low 1 | locus YLR342W, strain FKS1, active compounds read low 0.994 | locus YLR357W, strain rsc2, active compounds read low 0.994 | locus YLR370C, strain arc18, active compounds read low 0.995 | locus YLR384C, strain iki3, active compounds read low 0.992 | locus YML120C, strain ndi1, active compounds read low 0.992 | locus YMR058W, strain fet3, active compounds read low 0.998 | locus YMR125W, strain sto1, active compounds read low 0.994 | locus YMR129W, active compounds read low 1.01 | locus YMR205C, strain PFK2, active compounds read low 0.967 | locus YMR231W, strain pep5, active compounds read low 0.998 | locus YNL071W, strain lat1, active compounds read low 1.01 | locus YNL183C, strain NPR1, active compounds read low 0.933 | locus YNL209W, strain ssb2, active compounds read low 0.997 | locus YNL248C, strain rpa49, active compounds read low 0.998 | locus YNL322C, strain KRE1 (second series), active compounds read low 0.998 | locus YNR049C, strain mso1, active compounds read low 1 | locus YOR001W, strain rrp6, active compounds read low 1 | locus YOR070C, strain gyp1, active compounds read low 0.999 | locus YOR080W, strain dia2, active compounds read low 0.994 | locus YOR083W, strain WHI5, active compounds read low 0.997 | locus YOR106W, strain vam3, active compounds read low 1.01 | locus YOR231W, strain MKK1, active compounds read low 0.991 | locus YOR265W, strain rbl2, active compounds read low 1.01 | locus YOR270C, strain vph1, active compounds read low 1.03 | locus YOR290C, strain snf2, active compounds read low 0.995 | locus YPL051W, strain arl3, active compounds read low 1.02 | locus YPL078C, strain atp4, active compounds read low 1.02 | locus YPL106C, strain sse1, active compounds read low 0.984 | locus YPL240C, strain hsp82, active compounds read low 0.992 | locus YPL256C, strain CLN2, active compounds read low 0.987

From PubChem BioAssay AID1159580 (chemical genetic matrix, 2015)
